# Measured values reported in PubChem BioAssay AID2284364 (EPA ToxCast).
# Calls of active or inactive are those of the source. How the source made its calls: active means hit-call score of the fitted dose curve at least 0.9, where 1 is the maximum; inactive means score below 0.9.
# Molecular target: Peroxisome proliferator-activated receptor gamma (Homo sapiens) (UniProt P37231)
# Test: ERF_US_NR_hPPARG: Eurofins (ERF) Nuclear Receptor (NR) Cell Based Protein-Protein Interaction LeadHunter Assay for human Peroxisome Proliferator-activated Receptor-gamma (PPARg) Agonism
# Description: ERF_US_NR_hPPARG is a cell-based, single-readout assay that uses extracted gene-proteins in a cell-line assay. Measurements were taken 5 hours after chemical dosing in a 384-well plate. See PPARgamma Human NHR Cell Based Agonist Protein-Protein Interaction Assay, DiscoverX.ERF_US_NR_hPPARG is an assay component calculated from the ERF_US_NR_hPPARG assay. It is designed to measure […] using a type of binding reporter as detected by scintillation counting with radiometry technology.Data from the assay component ERF_US_NR_hPPARG was analyzed at the assay endpoint, ERF_US_NR_hPPARG, in the positive analysis fitting direction relative to DMSO as the negative control and baseline of activity. Using a type of binding reporter, gain-of-signal activity can be used to understand changes in binding as they relate to gene PPARG. To generalize the intended target to other relatable targets, this assay endpoint is annotated to the nuclear receptor intended target family, where the subfamily is non-steroidal.
# Cells were seeded in a total volume of 20 uL into white walled, 384-well microplates and incubated at 37C overnight prior to testing.Briefly, intermediate dilution of sample stocks was performed to generate 5X sample in assay buffer. 5 uL of 5X sample was added to cells and incubated at 37C for 300 minutes. […] The results are expressed as a percent efficacy of the control ligand.
# Sequence of Peroxisome proliferator-activated receptor gamma (Homo sapiens) (P37231 whole entry, looked up): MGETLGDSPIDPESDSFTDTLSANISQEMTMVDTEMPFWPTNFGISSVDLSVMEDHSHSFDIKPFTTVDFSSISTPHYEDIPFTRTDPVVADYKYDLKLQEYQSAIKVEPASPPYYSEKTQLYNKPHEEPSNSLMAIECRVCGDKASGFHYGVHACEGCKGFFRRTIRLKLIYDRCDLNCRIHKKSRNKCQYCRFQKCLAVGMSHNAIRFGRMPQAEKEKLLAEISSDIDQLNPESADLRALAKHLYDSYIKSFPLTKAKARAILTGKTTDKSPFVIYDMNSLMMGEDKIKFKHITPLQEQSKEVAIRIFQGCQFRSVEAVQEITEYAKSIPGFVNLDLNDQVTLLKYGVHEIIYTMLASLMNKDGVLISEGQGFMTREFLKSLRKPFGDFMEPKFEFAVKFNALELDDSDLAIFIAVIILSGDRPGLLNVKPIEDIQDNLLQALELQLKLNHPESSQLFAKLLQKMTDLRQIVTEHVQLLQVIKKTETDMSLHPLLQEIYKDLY
smiles,measurement,value
O=S(=O)(O)C(F)(F)C(F)(F)C(F)(F)C(F)(F)C(F)(F)C(F)(F)C(F)(F)C(F)(F)F,outcome,inactive
